# PubChem BioAssay (Tox21)
# Values without a mark were called inactive. Records with an inconclusive call do not appear. Entries that show only a call come without a potency. The source made the active and inactive calls. The call rests on the fitted dose curve; in most records, active means well fitted curve in the direction sought with a large enough effect in the repeat runs; inconclusive means weak or mixed curves; inactive means no such curve, though single readings can be large; an effect the other way counts as inactive or inconclusive.
# Tests used:
# [1] = A CellTox Green Cytotoxicity Assay to monitor cytotoxicity in HEK293 cells - 40 hour (AID 1224871); further: nearly all actives have a fitted effect of over 45% in size
# How it was run: (§1)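 HEK293 cells, 600/well, were preincubated 5 hours and then exposed to compounds at 37 C for up to 40 hours. A cell-impermeant cyanine dye staining dead-cell DNA was read by fluorescence at 0, 8, 16, 24, 32 and 40 h time points.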
# [2] = qHTS RealTime-Glo MT Cell Viability Assay in HEK293 cells - 16 hour (AID 1224872); further: nearly all actives have a fitted effect of over 50% in size; further: potency means the concentration at half of the fitted maximal effect
# How it was run: (§2)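 Nonlytic real-time viability readout: viable cells convert prosubstrate to NanoLuc substrate, giving luminescence proportional to live cell number. HEK293, 600 cells/well, compound added after 5 h, continuous culture at 37 C.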
# [3] = qHTS RealTime-Glo MT Cell Viability Assay in HepG2 cells - 8 hour (AID 1224873); further: nearly all actives have a fitted effect of over 55% in size
# How it was run: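 HepG2 cells mixed with RealTime-Glo MT reagents (NanoLuc plus cell-permeant prosubstrate) were seeded at 600 cells/well, incubated 5 h at 37 C/5% CO2, then pinned with compounds in DMSO; nonlytic luminescence tracked viability during 40 h treatment.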
# [4] = A CellTox Green Cytotoxicity Assay to monitor cytotoxicity in HEK293 cells - 24 hour (AID 1224875); further: series mostly up to about 77 µM; nearly all actives have a fitted effect of over 45% in size
# How it was run: as §1
# [5] = A CellTox Green Cytotoxicity Assay to monitor cytotoxicity in HepG2 cells - 16 hour (AID 1224876); further: nearly all actives have a fitted effect of over 45% in size
# How it was run: (§3)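 HepG2 cells, 600/well, preincubated 5 h with CellTox Green dye, then exposed to Tox21 compounds in DMSO at 37 C for up to 40 h. Dead-cell DNA fluorescence read at the indicated time point.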
# [6] = qHTS RealTime-Glo MT Cell Viability Assay in HepG2 cells - 32 hour (AID 1224877); further: nearly all actives have a fitted effect of over 55% in size
# How it was run: (§4)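 Luminescence read-out: viable HepG2 cells reduce a prosubstrate to a NanoLuc substrate, giving a signal proportional to live cell number. Reads taken at 0, 8, 16, 24, 32 and 40 h of compound exposure at 37 C.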
# [7] = A CellTox Green Cytotoxicity Assay to monitor cytotoxicity in HepG2 cells - 24 hour (AID 1224878); further: nearly all actives have a fitted effect of over 45% in size
# How it was run: as §3
# [8] = A CellTox Green Cytotoxicity Assay to monitor cytotoxicity in HepG2 cells - 40 hour (AID 1224879); further: nearly all actives have a fitted effect of over 40% in size; further: potency means the concentration at half of the fitted maximal effect
# How it was run: as §3
# [9] = A CellTox Green Cytotoxicity Assay to monitor cytotoxicity in HEK293 cells - 32 hour (AID 1224881); further: nearly all actives have a fitted effect of over 40% in size
# How it was run: as §1
# [10] = A CellTox Green Cytotoxicity Assay to monitor cytotoxicity in HepG2 cells - 0 hour (AID 1224882); further: nearly all actives have a fitted effect of over 35% in size
# How it was run: as §3
# [11] = A CellTox Green Cytotoxicity Assay to monitor cytotoxicity in HepG2 cells - 32 hour (AID 1224883); further: nearly all actives have a fitted effect of over 50% in size; further: potency means the concentration at half of the fitted maximal effect
# How it was run: as §3
# [12] = A CellTox Green Cytotoxicity Assay to monitor cytotoxicity in HEK293 cells - 8 hour (AID 1224884); further: nearly all actives have a fitted effect of over 35% in size
# How it was run: as §1
# [13] = qHTS RealTime-Glo MT Cell Viability Assay in HepG2 cells - 16 hour (AID 1224885); further: nearly all actives have a fitted effect of over 50% in size
# How it was run: as §4
# [14] = qHTS RealTime-Glo MT Cell Viability Assay in HEK293 cells - 24 hour (AID 1224886); further: nearly all actives have a fitted effect of over 50% in size; further: potency means the concentration at half of the fitted maximal effect
# How it was run: as §2
# [15] = A CellTox Green Cytotoxicity Assay to monitor cytotoxicity in HEK293 cells - 16 hour (AID 1224888); further: nearly all actives have a fitted effect of over 35% in size
# How it was run: as §1
# [16] = qHTS RealTime-Glo MT Cell Viability Assay in HepG2 cells - 0 hour (AID 1224889); further: nearly all actives have a fitted effect of over 50% in size
# How it was run: as §4
# [17] = qHTS RealTime-Glo MT Cell Viability Assay in HEK293 cells - 0 hour (AID 1224880)
# How it was run: (§5)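 600 cells/well were plated with the nonlytic NanoLuc/prosubstrate reagent, pre-incubated 5 h, then given 23 nL of compound in DMSO. Incubation at 37 C for 40 h, with luminescence from viable-cell-reduced substrate read repeatedly from 0 h.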
# [18] = A CellTox Green Cytotoxicity Assay to monitor cytotoxicity in HepG2 cells - 8 hour (AID 1224890); further: nearly all actives have a fitted effect of over 45% in size
# How it was run: as §3
# [19] = qHTS RealTime-Glo MT Cell Viability Assay in HEK293 cells - 8 hour (AID 1224887); further: nearly all actives have a fitted effect of over 50% in size; further: potency means the concentration at half of the fitted maximal effect
# How it was run: as §5
Structure (SMILES),Potency [1],Potency [2],Potency [3],Potency [4],Potency [5],Potency [6],Potency [7],Potency [8],Potency [9],Potency [10],Potency [11],Potency [12],Potency [13],Potency [14],Potency [15],Potency [16],Potency [17],Potency [18],Potency [19]
CC(Cl)C(C)Cl (configuration not stated),inactive,inactive,inactive,inactive,inactive,inactive,inactive,inactive,inactive,inactive,inactive,inactive,inactive,inactive,inactive,inactive,–,–,–
CCOP(=O)(OCC)SCCSCC,inactive,inactive,inactive,inactive,inactive,inactive,inactive,inactive,inactive,–,inactive,inactive,inactive,inactive,inactive,inactive,inactive,inactive,–
O=C1C(Cl)C(CCl)CN1c1cccc(C(F)(F)F)c1 (configuration not stated),inactive,24.5 µM (active),inactive,inactive,inactive,inactive,inactive,–,inactive,inactive,inactive,inactive,–,24.5 µM (active),inactive,inactive,inactive,inactive,24.5 µM (active)
NC(=O)C(Cl)(Cl)Cl,inactive,inactive,inactive,inactive,inactive,inactive,inactive,inactive,inactive,inactive,inactive,inactive,inactive,inactive,inactive,inactive,inactive,inactive,–
C=CCCl,inactive,inactive,inactive,inactive,inactive,inactive,inactive,inactive,inactive,inactive,inactive,inactive,–,inactive,inactive,inactive,inactive,inactive,–
CN(C)c1ccc(N(C)C)cc1,inactive,inactive,inactive,inactive,inactive,inactive,inactive,–,inactive,inactive,inactive,–,inactive,–,inactive,inactive,inactive,inactive,34.8 µM (active)
C[C@H]1CNCCc2ccc(Cl)cc21,inactive,inactive,inactive,inactive,inactive,inactive,inactive,inactive,inactive,–,inactive,inactive,inactive,inactive,inactive,inactive,–,–,–
COC(N)=O,inactive,inactive,inactive,inactive,inactive,inactive,inactive,inactive,inactive,–,inactive,inactive,–,inactive,inactive,inactive,inactive,inactive,inactive
CCOC(=O)C(Cl)C(C)=O (configuration not stated),inactive,inactive,inactive,inactive,inactive,inactive,inactive,24.8 µM (active),inactive,inactive,24.8 µM (active),–,inactive,inactive,inactive,inactive,–,inactive,inactive
C=C(C#N)CCC#N,inactive,inactive,inactive,inactive,inactive,inactive,inactive,inactive,inactive,inactive,inactive,inactive,inactive,inactive,inactive,inactive,inactive,inactive,inactive
Cn1cc[n+](C)c1 (tested in a mixture with another compound),inactive,inactive,inactive,inactive,inactive,inactive,inactive,inactive,inactive,–,inactive,inactive,inactive,inactive,inactive,inactive,inactive,–,inactive
CCOP(=O)(OCC)Oc1ccc([N+](=O)[O-])cc1,inactive,inactive,inactive,inactive,inactive,inactive,inactive,inactive,inactive,inactive,inactive,inactive,inactive,inactive,inactive,inactive,–,–,inactive
O=C=Nc1ccc(Cl)cc1,inactive,inactive,inactive,inactive,inactive,inactive,inactive,–,inactive,inactive,inactive,inactive,inactive,inactive,inactive,inactive,inactive,inactive,inactive
Cc1ccccc1C(=O)Nc1cccc(OC(C)C)c1,inactive,inactive,inactive,inactive,inactive,inactive,inactive,inactive,inactive,inactive,inactive,–,–,–,inactive,inactive,inactive,–,–
CN1C(=O)C(O)N=C(c2ccccc2)c2cc(Cl)ccc21 (configuration not stated),inactive,inactive,inactive,inactive,inactive,inactive,inactive,inactive,inactive,inactive,inactive,inactive,inactive,–,inactive,inactive,inactive,inactive,–
